According to PubChem BioAssay AID2620 (National Center for Advancing Translational Sciences (NCATS), 2010):
Results filed as inconclusive are left out. Activity calls are given as the source filed them. The call rests on the fitted dose curve; in most records, active means well fitted curve in the direction sought with a large enough effect; inconclusive means small, poorly fitted or top-dose-only effect, or another doubt; inactive means no such curve, though single readings can be large or run the other way.

Target: Pyruvate kinase PKM (Homo sapiens) (UniProt P14618)
Sequence (P14618 whole entry, looked up, canonical isoform): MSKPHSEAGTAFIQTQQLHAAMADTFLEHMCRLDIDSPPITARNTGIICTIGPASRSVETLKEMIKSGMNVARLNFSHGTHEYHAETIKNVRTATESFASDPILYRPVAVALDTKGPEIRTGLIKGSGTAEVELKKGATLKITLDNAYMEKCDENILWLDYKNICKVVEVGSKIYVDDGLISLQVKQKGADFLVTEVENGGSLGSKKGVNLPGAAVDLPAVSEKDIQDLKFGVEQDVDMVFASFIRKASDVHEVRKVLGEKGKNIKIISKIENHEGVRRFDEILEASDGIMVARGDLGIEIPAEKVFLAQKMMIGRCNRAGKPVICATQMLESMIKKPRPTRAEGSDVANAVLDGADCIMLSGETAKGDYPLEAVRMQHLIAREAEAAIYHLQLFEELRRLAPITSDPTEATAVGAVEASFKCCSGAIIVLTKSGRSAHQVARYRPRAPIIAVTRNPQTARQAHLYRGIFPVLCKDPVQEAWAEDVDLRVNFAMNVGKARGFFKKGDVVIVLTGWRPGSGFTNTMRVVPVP
Assay: Secondary LDH Assay for Activators of Human Pyruvate Kinase M1 Isoform: for Probe SAR; further: % of control where 0% means no effect
Details: purified hPK-M1, LDH-coupled NADH fluorescence kinetic; series mostly up to 58.2 µM; activity change, negative = inhibition: at the top concentration
Excerpt: NIH Chemical Genomics Center [NCGC]
Matthew G. Vander Heiden, M.D., Ph.D. [Harvard Medical School, 77 Avenue Louis Pasteur, Boston, MA 02115]
Human pyruvate kinase […] (hPK-M1)enzyme was supplied as a highly purified (>95% pure) preparation from Harvard Medical School and a secondary assay was used to evaluate compounds. This assay couples the formation of pyruvate from […] using lactate dehydrogenase (LDH) and NADH. The depletion of NADH is followed in a fluorescent-based kinetic assay that follows the formation of pyruvate to lactate, as catalyzed LDH. Pyruvate kinase substrates, PEP and ADP, were present in the assay at 0.1 mM and 4 mM respectively. In this kinetic assay initial rates were determined by following the fluorescence of NADH depletion.
NCGC Assay Protocol Summary:
Three uL of substrate mix (final concentration, 50 mM Tris-Cl pH 8.0, 200 mM KCl, 15 mM MgCl2, 0.1 mM PEP, 4.0 mM ADP, and 0.2 mM NADH) was dispensed into black-solid 1536 well plates. 23 nL of compounds were delivered by a pin tool and 1 uL of enzyme mix (final concentrations, 10 nM hPK-M1 and 1 uM of LDH) was added. Plates were immediately placed in ViewLux (Perkin Elmer) and NADH fluorescence was determined at 30 second exposure intervals for between 3 and 6 minutes. Data were normalized to the uninhibited controls.

Activity change, negative = inhibition, inactive:
Cc1cc(C)n2c(Nc3ccccc3)c(-c3ccc(C)o3)nc2n1 2.62%
O=C1CCc2cc(S(=O)(=O)Nc3cccc4ccccc34)ccc2N1 8.49%
Cc1ccc2nc(-c3ccc(C)o3)c(NC3CCCC3)n2c1 -5.73%
Cc1ccc(NS(=O)(=O)c2cccc(Cl)c2)cc1C 4.63%
O=C1c2ccccc2C(=O)N1c1cccc2ncccc12 -3.84%
Cc1ccc(NS(=O)(=O)c2ccc(N3CCCC3=O)cc2)cc1C 3.2%
Cc1ccc(N2C(=O)c3ccccc3C2=O)c(C)c1 -3.72%
COc1cccc(N2C(=O)c3ccccc3C2=O)c1 6.23%
O=C1c2ccccc2C(=O)N1c1ccncc1 10.2%
Cc1ccc(NS(=O)(=O)c2cc3c(cc2F)NC(=O)CC3)cc1Cl 4.31%
Cc1ccc(NS(=O)(=O)c2ccc3c(c2)CCC(=O)N3)cc1Cl 8.26%
CC(=O)N1c2ccc(S(=O)(=O)Nc3ccc(C)c(C)c3)cc2CC1C (stereo not given) 1.97%
O=C1CCc2cc(S(=O)(=O)Nc3ccccc3Cl)ccc2N1 -4.68%
O=C1CCc2cc(S(=O)(=O)Nc3ccc(F)cc3)ccc2N1 -3.57%
O=C1c2ccccc2C(=O)N1c1cccc2ccncc12 -5.12%
O=C1CCc2cc(S(=O)(=O)Nc3ccc4c(c3)CCC4)ccc2N1 -4.44%
O=C1CCc2cc(S(=O)(=O)Nc3ccncc3)ccc2N1 8.5%
O=C1c2ccccc2C(=O)N1c1nccs1 3.93%
Nc1cc(S(=O)(=O)N2CCN(S(=O)(=O)c3ccc4c(c3)OCCO4)CC2)ccn1 -1.52%
CN=c1nc(-c2ccccc2)n(-c2ccccc2)s1 7.26%
Cc1ccc2nc(-c3ccc(C)o3)c(Nc3ccc4c(c3)OCO4)n2c1 2.02%
O=C1c2ccccc2C(=O)N1c1ncccc1O 6.3%
Cc1ccc(NS(=O)(=O)c2cccc(F)c2)cc1C 4.61%
O=C1c2ccccc2C(=O)N1Cc1ccccc1 -1.98%
Cc1ccc(NS(=O)(=O)c2cc3c(cc2-c2ccsc2)NC(=O)CO3)cc1C 11.5%
COc1cccc(OC2=NS(=O)(=O)c3ccccc32)c1 7.2%
Cc1ccn2c(NC3CCCCC3)c(-c3ccc(C)o3)nc2c1 -4.41%
CCNc1cccc(S(=O)(=O)N2CCN(S(=O)(=O)c3ccc4c(c3)OCCO4)CC2)c1 -3.37%
N#Cc1ccc(NS(=O)(=O)c2ccc3c(c2)CCC(=O)N3)cc1 -2.2%
Cc1cccc(NS(=O)(=O)c2ccc3c(c2)CCC(=O)N3)c1 5.91%
O=C1CCc2cc(S(=O)(=O)Nc3cccc(Oc4ccccc4)c3)ccc2N1 -2.58%
CNc1cc2c(cc1S(=O)(=O)Nc1ccc(C)c(C)c1)CCC(=O)N2 4.43%
Cc1ccc(NS(=O)(=O)c2cc3c(cc2Br)NC(=O)CO3)cc1C 4.41%
CCCCN1C(=O)c2ccccc2C1=O -2.66%
Cc1ccc(NS(=O)(=O)c2ccc3c(c2)N(C)C(=O)CO3)cc1C 3.09%
Cc1ccc(NS(=O)(=O)c2ccc3c(ccn3C)c2)cc1C 7.17%
Cc1ccc(Nc2c(-c3ccsc3)nc3cccc(C)n23)cc1 -5.94%
Cc1ccc(NS(=O)(=O)c2ccc3c(c2)CCN(C(=O)C(F)(F)F)C3)cc1C 0.987%
O=S1(=O)N=C(Oc2ccccc2Cl)c2ccccc21 5.42%

outcome, inactive:
Cc1cc2c(s1)c1cnn(Cc3ccccc3F)c(=O)c1n2C
